# Measurements from PubChem BioAssay (Tox21).
# Calls of active or inactive are those of the source. Calls follow the shape of the dose curve; as a rule, active = well fitted curve in the direction sought with a large enough effect in the repeat runs; inconclusive = weak or mixed curves; inactive = flat fitted curve, though single readings scatter.
# Test: qHTS assay to test for compound auto fluorescence at 460 nm (blue) in HepG2 cells (AID 720687)
# Conditions: autofluorescence 405/460 nm, 1 h; series mostly up to 91.3 µM; fluorescence, % of fluorescent control: at the top concentration
# Text: U.S. Tox21 Program National Center for Advancing Translational Sciences [NCATS] NIH Chemical Genomics Center [NCGC] U.S. Environmental Protection Agency [EPA] National Institutes of Environmental Health Sciences [NIEHS] National Toxicology Program [NTP] U.S. Food and Drug Administration [FDA] Tox21 Assay Overview: Compound auto fluorescence often interferes with screening of the compound library against various biological targets and signaling pathways. Some of these compounds may have fluorophoric properties. Such properties may interfere with the assay outputs resulting in false positives and/or negatives. To decrease such complications and ensure the compound activities are relevant in terms of biological response, the Tox21 10K compound library was screened for auto fluorescence. From the fluorophores used as reporter signals in our screening assays, the auto fluorescence equivalencies of compounds against three fluorophores have been evaluated: Triamterene, Fluorescein and Rose Bengal sodium for blue, green and red fluorescence, respectively. The fluorescence intensities were measured using Excitation/Emission wavelengths at 405/460nm, 485/535nm and 540/590nm for blue, green and red labels, respectively. This assay includes the blue fluorescence data.
# Tox21 Assay Protocol Summary: 2,000 HepG2 cells in 5 uL of culture medium (MEM containing 10% FBS) per well were dispensed into black wall/clear bottom 1536-well plates using a Multidrop Combi Dispenser (ThermoFisher Scientific, Waltham, MA). The assay plates were incubated overnight at 37 C to allow cell attachment to the well bottom, followed by the transfer of 23 nL compound or DMSO vehicle by a pintool work station (Kalypsys , San Diego, CA). After the assay plates were incubated for 1 hr at 37 C and 5% CO2, fluorescence intensities in the assay plates were measured by an Envision (PerkinElmer, Shelton, CT) plate reader using three labels for measuring blue, green and red fluorescence at […] 460, 535 and 590 nm respectively.
# % is scaled to controls: 0 for no effect and ±100 for the full control effect.
SMILES,"fluorescence, % of fluorescent control",Potency
COC(=O)C1=C(C)NC(C)=C(C(=O)OCCN2CCN(C(c3ccccc3)c3ccccc3)CC2)C1c1cccc([N+](=O)[O-])c1 (stereo not given),-0.0392% [at 46 µM] (inactive),–
O=C(Oc1ccccc1)Oc1ccccc1,0.103% (inactive),–
CCCCOC(=O)CC,-0.127% (inactive),–
Clc1ccnc(Cl)n1,-0.0573% [at 95.7 µM] (inactive),–
C[Si](Cl)(c1ccccc1)c1ccccc1,-0.009% (inactive),–
CC1(C)CCC[C@]2(C)[C@H]3CC(=O)O[C@]3(C)CC[C@@H]12,-0.0202% (inactive),–
CCCCCCCCCCCCCCCC[N+](C)(C)CC,–,inactive
CC1=Nc2ccccc2C1(C)C,0.687% (inactive),–
O=C(O)c1ccc2cc(C(=O)O)ccc2c1,0.0066% (inactive),–
Cc1cc(C(C#N)c2ccc(Cl)cc2)c(Cl)cc1NC(=O)c1cc(I)cc(I)c1O (stereo not given),0.208% [at 46 µM] (inactive),–
CC(CO)Oc1ccccc1 (stereo not given),-0.0989% [at 95.7 µM] (inactive),–
[Cu+],-0.292% (inactive),–
COc1cccc2c1C(=O)c1c(O)c3c(c(O)c1C2=O)C[C@@](O)(C(C)=O)C[C@@H]3O[C@H]1C[C@H](N)[C@H](O)[C@H](C)O1,–,inactive
CCCCCCCCCCCCOC(=O)c1ccc(O)cc1,0.0668% (inactive),–
COc1cc(/C=C/c2ccccc2)oc(=O)c1,0.0047% [at 95.7 µM] (inactive),–
ClCCl,-0.221% (inactive),–
CC(C)(C)CC(C)(C)c1ccc(Nc2ccc(C(C)(C)CC(C)(C)C)cc2)cc1,0.0384% [at 3.72 µM] (inactive),–
CCCCCCCC,-0.0306% (inactive),–
O=C(O)c1cc(O)c2ccccc2c1O,-0.0698% (inactive),–
CN(C)Cc1ccccc1O,-0.231% (inactive),–

SMILES,"fluorescence, % of fluorescent control",Potency
CCN1C(=O)c2ccccc2C1Nc1ccc(OCCN2CCCCC2)cc1 (stereo not given),-0.0877% [at 46 µM] (inactive),–
CCCCC(CC)CN1CN(CC(CC)CCCC)CC(C)(N)C1 (stereo not given),-0.0067% [at 18.6 µM] (inactive),–
O=C1C(c2[nH]c3ccc(S(=O)(=O)O)cc3c2O)=Nc2ccc(S(=O)(=O)O)cc21,–,inactive
O=C(O)c1cc(=O)c2ccccc2o1,-0.0153% [at 46 µM] (inactive),–
NC(=S)NC(N)=S,-0.0916% (inactive),–
COc1ccc2cc1Oc1ccc(cc1)C[C@H]1c3c(cc4c(c3Oc3cc5c(cc3OC)CCN(C)[C@@H]5C2)OCO4)CCN1C,9.22% [at 46 µM] (inactive),–
NC(=O)c1cccc([N+](=O)[O-])c1,0.0558% (inactive),–
CC(=O)Oc1cc2c(s1)CCN(C(C(=O)C1CC1)c1ccccc1F)C2 (stereo not given),4.51% [at 46 µM] (inactive),–
CN(C)C(=O)COC(=O)Cc1ccc(OC(=O)c2ccc(N=C(N)N)cc2)cc1,0.0565% [at 46 µM] (inactive),–
OC/C=C/CO,0.0085% (inactive),–
Oc1ccccc1O,–,inactive
COC(C)=O,–,inactive
Nc1nc(-c2ccccc2)cs1,-0.0113% (inactive),–
O=c1[nH]c2ccccc2n1CCCN1CCN(C(c2ccccc2)c2ccccc2)CC1,-0.0152% [at 46 µM] (inactive),–
CCOc1ccc2ccccc2c1C(=O)N[C@@H]1C(=O)N2[C@@H]1SC(C)(C)[C@@H]2C(=O)O,0.172% [at 18.6 µM] (inactive),–
Cc1ccc(C)cc1,0.0243% (inactive),–
OCC(F)(F)F,-0.0071% [at 95.7 µM] (inactive),–
C#C[C@]1(OC(C)=O)CC[C@H]2[C@@H]3CCC4=C[C@@H](OC(C)=O)CC[C@@H]4[C@H]3CC[C@@]21C,–,inactive
C#C[C@]1(O)CC[C@H]2[C@@H]3[C@H](C)CC4=C(CCC(=O)C4)[C@H]3CC[C@@]21C,-0.0096% [at 46 µM] (inactive),–
CN1CCN(Cc2cc(-c3ccc4[nH]c(=O)oc4c3)co2)[C@@H](c2ccc(F)cc2)C1,0.942% (inactive),–
